Results filed as inconclusive are left out. Entries that show only a call come without a potency. The source made the active and inactive calls. Unless noted, calls follow the shape of the dose curve; as a rule, active = well fitted curve in the direction sought with a large enough effect in the repeat runs; inconclusive = weak or mixed curves; inactive = no such curve, though single readings can be large; an effect the other way counts as inactive or inconclusive.
Columns and labels:
[1] = qHTS assay to identify small molecule antagonists of the sonic hedgehog signaling (Shh) pathway (AID 1259369; calls by dose curve; also: nearly all actives have a fitted effect of over 45% in size; also: potency is read from the fitted curve at half-maximal effect)
Summary of the method: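 Read-out is luminescence from a firefly luciferase gene controlled by the Gli1 response element, in 3T3Gli1-Luc cells pre-incubated 4hr then exposed to compounds and conditioned medium for 24hr.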

[2] = target: Estrogen receptor beta (Homo sapiens) (UniProt Q92731); assay: qHTS assay to identify small molecule agonists of the estrogen receptor beta (ER-beta) signaling pathway (AID 1259377; active = well fitted activation curve with a large enough effect in the signal ratio in the repeat runs, not every such curve was filed as active; the % refers to the signal ratio)
Summary of the method: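 In HEK293T cells bearing a UAS-beta-lactamase reporter under ER-beta control, DMSO-delivered compounds were incubated for 16 hr at 37C. Activity was detected as fluorescence 2 hours after LiveBLAzer B/G FRET substrate addition.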

[3] = qHTS assay to identify small molecule agonists of the androgen receptor (AR) signaling pathway in the presence of an antagonist - cell viability counter screen (AID 1259379);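 also: MDA-kb2 human breast cancer cells carrying an MMTV luciferase reporter; series mostly up to about 92 µM; nearly all actives have a fitted effect of over 25% in size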
Summary of the method: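 Each compound was tested at 15 concentrations on MDA-kb2 cells in the presence of 3.0uM nilutamide. Viability was measured by CellTiter-Fluor fluorescence after a 16 hr incubation at 37C in a CO2-free atmosphere.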

[4] = qHTS assay to identify small molecule antagonists of the estrogen receptor beta (ER-beta) signaling pathway - cell viability counter screen (AID 1259382); also: series mostly up to about 92 µM; nearly all actives have a fitted effect of over 55% in size
Summary of the method: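 CellTiter-Glo ATP luminescence measured after the LiveBLAzer read in the same wells; ER-beta-UAS-bla HEK293T cells, 16 hr compound treatment with 1nM 17-beta-estradiol agonist at 37C, 5% CO2.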

[5] = target: Estrogen receptor (Homo sapiens) (UniProt P03372); assay: qHTS assay to identify small molecule agonists of the estrogen receptor alpha (ER-alpha) signaling pathway in the presence of an antagonist (AID 1259383; calls by dose curve; also: top concentration of the series differs between compounds; nearly all actives have a fitted effect of over 15% in size)
Summary of the method: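 Luminescent ERE-luciferase reporter, VM7Luc4E2 cells (endogenous ER-alpha); 10.0nM ICI-182,780 final; 15-point compound titration; 22hr at 37C; ONE-Glo, 30min RT.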

[6] = qHTS assay to identify small molecule agonists or antagonists of the thyroid stimulating hormone receptor (TSHR) signaling pathway - wild type cell line counter screen (AID 1259384; calls by dose curve)
Summary of the method: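 Wild-type Hek293 cells, 800/well, 18 h at 37C, then compound with Ro20-1724 for 30 min RT. cAMP by HTRF (cAMP-d2/anti-cAMP cryptate), 1 h RT, fluorescence read. 15 concentrations, triplicates.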

[7] = target: Thyrotropin receptor (Homo sapiens) (UniProt P16473); assay: qHTS assay to identify small molecule antagonists of the thyroid stimulating hormone receptor (TSHR) signaling pathway (AID 1259385; calls by dose curve; also: nearly all actives have a fitted effect of over 20% in size)
Summary of the method: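 TSHR-HEK293 cells (800/well) plated 18 h, then compounds with Ro20-1724 and TSH at 1.5 ng/mL final, 30 min at room temperature. cAMP quantified by HTRF (cAMP-d2/anti-cAMP-cryptate, 1 h); 15 concentrations in triplicate.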

[8] = qHTS assay to identify small molecule agonists of the estrogen receptor alpha (ER-alpha) signaling pathway in the presence of an antagonist - cell viability counter screen (AID 1259386);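 also: series mostly up to about 92 µM; cells exposed to compounds for 22 h at 37 °C before the viability read; nearly all actives have a fitted effect of over 30% in size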
Summary of the method: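 Using estrogen-depleted VM7Luc4E2 cells, the 15-concentration compound series was applied together with 10.0nM ICI-182,780 and incubated 22hr at 37C/5% CO2. Cell viability was then scored by CellTiter-Fluor.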

[9] = target: Progesterone receptor (Homo sapiens) (UniProt P06401); assay: qHTS assay to identify small molecule agonists of the progesterone receptor (PR) signaling pathway (AID 1346784; calls by dose curve; also: nearly all actives have a fitted effect of over 30% in size)
Summary of the method: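 Using charcoal-stripped serum (2%) to limit endogenous steroids, PR-UAS-bla HEK 293T cells received compounds for 16 hr at 37C after 6 hr plating; beta-lactamase FRET fluorescence was recorded following 2 hr substrate loading at room temperature.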

[10] = target: Progesterone receptor (Homo sapiens) (UniProt P06401); assay: qHTS assay to identify small molecule antagonists of the progesterone receptor (PR) signaling pathway (AID 1346795; active = well fitted inhibition curve with a large enough effect in the signal ratio in the repeat runs, not every such curve was filed as active; the % refers to the signal ratio)
Summary of the method: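 Inhibition of R5020-induced (1 nM final) beta-lactamase reporter signal in PR-UAS-bla HEK293T cells was scored by FRET fluorescence after overnight (16 hr) compound treatment.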

[11] = qHTS assay to identify small molecule antagonists of the progesterone receptor (PR) signaling pathway - cell viability counter screen (AID 1346798); also: series mostly up to about 92 µM; nearly all actives have a fitted effect of over 50% in size
Summary of the method: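 ATP content as viability readout: CellTiter-Glo luminescence, 30 min room temperature, in PR-UAS-bla HEK293T cells after 16 hr compound/R5020 treatment at 37C and 5% CO2.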

[12] = qHTS assay to identify small molecule agonists of the progesterone receptor (PR) signaling pathway - cell viability counter screen (AID 1346799; calls by dose curve; also: nearly all actives have a fitted effect of over 45% in size)
Summary of the method: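 Cytotoxicity in PR-bla HEK293T cells: 16 h compound, 37C; CellTiter-Glo added post-FRET read; luminescence after 30 min RT.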

[13] = qHTS assay to identify small molecule agonists of the TGF-beta/Smad signaling pathway - cell viability counter screen (AID 1346829); also: top concentration of the series differs between compounds; nearly all actives have a fitted effect of over 45% in size
Summary of the method: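 HEK 293T SBE-bla line, 5 hr compound exposure at 37 C, multiplexed CellTiter-Glo viability read by luminescence.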

[14] = qHTS assay to identify small molecule agonists of the TGF-beta/Smad signaling pathway (AID 1346859; active = well fitted activation curve with a large enough effect in the signal ratio in the repeat runs, not every such curve was filed as active; the % refers to the signal ratio; also: series mostly up to about 77 µM)
Summary of the method: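 Stable Smad binding element-beta-lactamase HEK 293T cells; 5 hr compound exposure at 37 C under 5% CO2; 2 hr room-temperature substrate step; fluorescence excited at 405 nm, collected at 460 nm and 530 nm.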

[15] = target: Thyrotropin-releasing hormone receptor (Homo sapiens) (UniProt P34981); assay: qHTS assay to identify small molecule agonists of the thyrotropin-releasing hormone receptor (TRHR) signaling pathway (AID 1346891; calls by dose curve;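 also: HEK293 cells expressing TRHR with calcium dye readout; series mostly up to about 58 µM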)
Summary of the method: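 In 1536-format, 1500 TRHR-Hek293 cells per well grew 18 h, took up calcium dye for 2 h at 37 °C, received compound, and were read kinetically; 15-point titrations, triplicates.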

[16] = qHTS assay to identify small molecule agonists of the estrogen receptor beta (ER-beta) signaling pathway - cell viability counter screen (AID 1259380); also: nearly all actives have a fitted effect of over 30% in size; also: potency is read from the fitted curve at half-maximal effect
Summary of the method: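 Compounds dissolved in DMSO were pin-transferred onto ER-beta-UAS-bla HEK293T cells that had settled 6 hr, and exposure ran 16 hr at 37C. Following the reporter read, CellTiter-Glo luminescence after 30 min at room temperature indicated cytotoxicity.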

[17] = qHTS assay to identify small molecule antagonists of the TGF-beta/Smad signaling pathway - cell viability counter screen (AID 1346824); also: nearly all actives have a fitted effect of over 50% in size
Summary of the method: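 SBE-bla HEK 293T cells, incubated overnight, then compound plus 0.25 ng/mL TGF-beta1 (stock added) for 5 hr at 37 C. Viability was read in the same wells by CellTiter-Glo luminescence after 30 min at room temperature.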

[18] = target: Thyrotropin-releasing hormone receptor (Homo sapiens) (UniProt P34981); assay: qHTS assay to identify small molecule antagonists of the thyrotropin-releasing hormone receptor (TRHR) signaling pathway (AID 1346877; active = well fitted inhibition curve with a large enough effect in the repeat runs, not every such curve was filed as active; also: series mostly up to about 51 µM)
Summary of the method: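 Calcium signal in dye-loaded TRHR/HEK293 cells; compounds added 5 min before TRH (1 nM final); fluorescence monitored 3 min at 1 s steps.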

[19] = target: Estrogen receptor beta (Homo sapiens) (UniProt Q92731); assay: qHTS assay to identify small molecule antagonists of the estrogen receptor beta (ER-beta) signaling pathway (AID 1259378; active = well fitted inhibition curve with a large enough effect in the signal ratio in the repeat runs, not every such curve was filed as active; the % refers to the signal ratio)
Summary of the method: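 ER-beta-UAS-bla HEK293T cells in 2% charcoal-stripped FBS medium treated with compound plus 1nM final 17-beta-estradiol for 16 hr at 37C. Beta-lactamase reporter read by FRET substrate fluorescence after 2 hours at room temperature.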

Progesterone receptor (Homo sapiens), sequence (P06401 whole entry, looked up): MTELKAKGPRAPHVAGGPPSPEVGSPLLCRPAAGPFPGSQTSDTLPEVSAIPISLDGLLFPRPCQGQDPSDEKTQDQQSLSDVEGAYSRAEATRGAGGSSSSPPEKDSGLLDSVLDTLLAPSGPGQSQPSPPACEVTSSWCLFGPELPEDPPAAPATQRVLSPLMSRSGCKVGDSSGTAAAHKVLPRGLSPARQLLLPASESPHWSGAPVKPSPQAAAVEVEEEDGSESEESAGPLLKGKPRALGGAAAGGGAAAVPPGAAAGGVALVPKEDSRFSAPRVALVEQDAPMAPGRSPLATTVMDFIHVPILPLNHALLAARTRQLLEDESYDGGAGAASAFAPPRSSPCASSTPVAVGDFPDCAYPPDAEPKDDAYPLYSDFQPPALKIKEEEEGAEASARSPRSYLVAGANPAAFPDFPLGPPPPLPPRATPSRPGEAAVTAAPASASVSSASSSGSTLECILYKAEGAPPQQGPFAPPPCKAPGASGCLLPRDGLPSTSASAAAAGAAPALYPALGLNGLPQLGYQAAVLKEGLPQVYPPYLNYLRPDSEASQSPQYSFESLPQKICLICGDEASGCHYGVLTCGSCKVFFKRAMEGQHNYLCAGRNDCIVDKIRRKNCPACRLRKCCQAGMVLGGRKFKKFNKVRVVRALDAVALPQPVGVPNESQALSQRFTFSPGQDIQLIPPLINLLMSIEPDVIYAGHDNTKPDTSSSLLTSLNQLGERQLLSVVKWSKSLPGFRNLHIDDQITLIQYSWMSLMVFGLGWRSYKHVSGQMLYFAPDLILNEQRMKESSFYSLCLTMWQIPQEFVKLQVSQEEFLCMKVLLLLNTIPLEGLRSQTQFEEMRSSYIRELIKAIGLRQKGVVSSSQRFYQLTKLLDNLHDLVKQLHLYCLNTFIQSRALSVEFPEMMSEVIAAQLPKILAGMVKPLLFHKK
Thyrotropin-releasing hormone receptor (Homo sapiens), sequence (P34981 whole entry, looked up): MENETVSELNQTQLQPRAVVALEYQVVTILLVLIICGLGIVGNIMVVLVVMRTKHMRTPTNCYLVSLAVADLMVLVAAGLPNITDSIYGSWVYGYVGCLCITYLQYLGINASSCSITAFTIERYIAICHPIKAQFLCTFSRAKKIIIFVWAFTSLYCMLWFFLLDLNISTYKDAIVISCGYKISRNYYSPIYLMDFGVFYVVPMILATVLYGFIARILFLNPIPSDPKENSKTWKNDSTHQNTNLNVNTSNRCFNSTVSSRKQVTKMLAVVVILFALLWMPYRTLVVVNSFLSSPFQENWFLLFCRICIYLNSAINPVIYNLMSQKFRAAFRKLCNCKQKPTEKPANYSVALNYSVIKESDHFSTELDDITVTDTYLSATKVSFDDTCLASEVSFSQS
Estrogen receptor (Homo sapiens), sequence (P03372 whole entry, looked up): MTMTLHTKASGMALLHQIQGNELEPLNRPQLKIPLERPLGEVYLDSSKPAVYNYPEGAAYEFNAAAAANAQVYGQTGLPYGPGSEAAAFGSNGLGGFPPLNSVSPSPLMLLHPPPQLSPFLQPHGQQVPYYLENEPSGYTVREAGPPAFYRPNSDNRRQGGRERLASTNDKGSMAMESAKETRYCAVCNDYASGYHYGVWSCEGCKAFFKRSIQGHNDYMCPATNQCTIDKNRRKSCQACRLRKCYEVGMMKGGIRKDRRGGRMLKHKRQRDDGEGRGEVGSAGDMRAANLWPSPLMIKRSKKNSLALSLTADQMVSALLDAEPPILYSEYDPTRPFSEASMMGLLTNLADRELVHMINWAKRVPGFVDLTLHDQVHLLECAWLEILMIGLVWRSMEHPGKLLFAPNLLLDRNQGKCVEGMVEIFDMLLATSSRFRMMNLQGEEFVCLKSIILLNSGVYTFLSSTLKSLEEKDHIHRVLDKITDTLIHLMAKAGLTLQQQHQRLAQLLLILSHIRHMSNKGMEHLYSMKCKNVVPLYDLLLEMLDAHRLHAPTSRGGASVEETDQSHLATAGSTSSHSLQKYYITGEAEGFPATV
Estrogen receptor beta (Homo sapiens), sequence (Q92731 whole entry, looked up): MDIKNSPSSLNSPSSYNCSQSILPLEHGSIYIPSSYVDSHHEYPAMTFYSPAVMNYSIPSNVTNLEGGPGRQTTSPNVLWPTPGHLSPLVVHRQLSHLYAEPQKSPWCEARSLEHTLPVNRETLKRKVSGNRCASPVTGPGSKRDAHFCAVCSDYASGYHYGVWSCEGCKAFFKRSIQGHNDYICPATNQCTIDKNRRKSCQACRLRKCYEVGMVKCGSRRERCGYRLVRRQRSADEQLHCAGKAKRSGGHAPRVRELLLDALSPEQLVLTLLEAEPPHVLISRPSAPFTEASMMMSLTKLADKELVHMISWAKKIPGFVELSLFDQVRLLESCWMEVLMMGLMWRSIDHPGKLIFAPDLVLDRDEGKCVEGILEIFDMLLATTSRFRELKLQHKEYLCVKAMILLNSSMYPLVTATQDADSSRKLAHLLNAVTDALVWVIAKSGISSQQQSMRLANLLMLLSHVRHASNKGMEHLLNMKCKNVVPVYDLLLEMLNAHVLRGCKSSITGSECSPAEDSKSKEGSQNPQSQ
Thyrotropin receptor (Homo sapiens), sequence (P16473 whole entry, looked up): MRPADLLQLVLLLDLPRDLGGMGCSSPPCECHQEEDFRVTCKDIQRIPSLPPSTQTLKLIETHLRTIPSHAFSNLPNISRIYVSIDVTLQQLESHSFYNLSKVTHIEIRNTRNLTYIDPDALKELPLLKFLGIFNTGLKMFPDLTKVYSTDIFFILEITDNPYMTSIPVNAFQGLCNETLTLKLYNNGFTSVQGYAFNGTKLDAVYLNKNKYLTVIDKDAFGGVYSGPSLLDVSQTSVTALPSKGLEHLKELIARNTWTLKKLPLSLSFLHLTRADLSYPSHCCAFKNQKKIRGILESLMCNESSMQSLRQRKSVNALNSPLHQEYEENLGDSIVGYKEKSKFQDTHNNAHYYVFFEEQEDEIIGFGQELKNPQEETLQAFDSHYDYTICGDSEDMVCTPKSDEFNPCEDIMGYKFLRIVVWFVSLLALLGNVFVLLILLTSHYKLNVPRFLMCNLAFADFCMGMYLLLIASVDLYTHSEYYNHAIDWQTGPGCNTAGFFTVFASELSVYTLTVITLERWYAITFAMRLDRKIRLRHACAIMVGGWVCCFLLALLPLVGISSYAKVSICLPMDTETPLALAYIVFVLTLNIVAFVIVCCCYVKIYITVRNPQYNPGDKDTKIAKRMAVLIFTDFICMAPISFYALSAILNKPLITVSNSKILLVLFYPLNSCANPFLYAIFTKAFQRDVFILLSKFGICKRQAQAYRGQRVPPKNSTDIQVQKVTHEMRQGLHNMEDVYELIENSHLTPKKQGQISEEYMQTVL

| Compound | Potency [1] | Potency [2] | Potency [3] | outcome [4] | outcome [5] | outcome [6] | outcome [7] | Potency [8] | Potency [9] | Potency [10] | Potency [11] | Potency [12] | outcome [13] | outcome [14] | Potency [15] | Potency [16] | outcome [17] | outcome [18] | Potency [19] |
| --- | --- | --- | --- | --- | --- | --- | --- | --- | --- | --- | --- | --- | --- | --- | --- | --- | --- | --- | --- |
| Cc1cccc(C)c1NC(=O)CC12CCCN1CCC2 | inactive | inactive | inactive | inactive | inactive | inactive | inactive | inactive | inactive | inactive | inactive | inactive | inactive | inactive | inactive |  |  |  |  |
| CO[C@@]1(NC(=O)C(C(=O)O)c2ccc(O)cc2)C(=O)N2C(C(=O)O)=C(CSc3nnnn3C)CO[C@@H]21 (some centres not stated) | inactive |  | inactive | inactive | inactive | inactive | inactive | inactive |  |  | inactive | inactive |  | inactive | inactive | inactive | inactive | inactive |  |
| CC(C)(C)c1ccc(-c2ccc(C(C)(C)C)cc2)cc1 | inactive | inactive | inactive | inactive | inactive | inactive | inactive | inactive | inactive | inactive | inactive | inactive |  | inactive |  |  | inactive | inactive |  |
| O=Cc1cccc(Br)c1 | inactive | inactive |  | inactive |  | inactive |  | inactive | inactive |  | inactive | inactive | inactive | inactive | inactive | inactive |  |  | inactive |
| Nc1ccn([C@@H]2O[C@H](CO)[C@@H](O)C2O)c(=O)n1 (some centres not stated) | inactive |  | inactive | inactive |  |  |  | inactive | inactive | inactive | inactive | inactive | inactive | inactive |  | inactive | inactive | inactive |  |
| NCCCC[C@H](N[C@@H](CCc1ccccc1)C(=O)O)C(=O)N1CCC[C@H]1C(=O)O | inactive |  | inactive | inactive |  |  |  | inactive | inactive | inactive |  | inactive | inactive | inactive |  | inactive | inactive |  |  |
| C=C[Si](OC(C)=O)(OC(C)=O)OC(C)=O | 30.6 µM (active) |  | inactive | inactive |  | inactive | inactive | inactive | inactive | inactive | inactive | inactive | inactive |  |  | inactive | inactive | inactive |  |
| Cc1nc2ccc(CN(C)c3ccc(C(=O)N[C@@H](CCC(=O)O)C(=O)O)s3)cc2c(=O)[nH]1 | inactive |  | inactive |  |  | inactive | inactive | inactive |  | inactive | inactive | inactive | inactive | inactive | inactive | 0.15 µM (active) | inactive | inactive |  |
| CC[N+](CC)(CC(=O)Nc1c(C)cccc1C)Cc1ccccc1 (tested in a mixture with another compound) | inactive |  | inactive | inactive |  | inactive | inactive | inactive | inactive | inactive | inactive | inactive | inactive | inactive |  |  | inactive |  |  |
| O=C(O)CNC(=O)c1ccc(CO)o1 | inactive |  | inactive | inactive | inactive |  |  | inactive | inactive | inactive | inactive | inactive | inactive | inactive | inactive | inactive | inactive | inactive |  |

From PubChem BioAssay (Tox21)
